Calls of active or inactive are those of the source. How the source made its calls: active means hit-call score of the fitted dose curve at least 0.9, where 1 is the maximum; inactive means score below 0.9.
Assay: APR_HepG2_CellCycleArrest_24hr: Apredica 24-hour HepG2 Assay for Cell Cycle Arrest (AID 2282905);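 further: cell cycle arrest scored as ratio of 2N to 4N nuclear DNA content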
Details: imaging, actives raise or lower the signal
Method: APR_HepG2_24hr is a cell-based, multiplexed-readout assay that uses HepG2, a human liver cell line, with measurements taken at 24 hours after chemical dosing in a 384-well plate.APR_HepG2_CellCycleArrest_24hr is one of 10 assay component(s) measured or calculated from the APR_HepG2_24hr assay. It is designed to make measurements of cell phenotype, a form of morphology reporter, as detected with fluorescence intensity signals by HCS Fluorescent Imaging technology.Data from the assay component APR_HepG2_CellCycleArrest_24hr was analyzed into 1 assay endpoint. This assay endpoint, APR_HepG2_CellCycleArrest_24hr, was analyzed with bidirectional fitting relative to DMSO as the negative control and baseline of activity. Using a type of morphology reporter, measures of all nuclear dna for gain or loss-of-signal activity can be used to understand the signaling at the pathway-level as they relate to the gene . Furthermore, this assay endpoint can be referred to as a primary readout, because this assay has produced multiple assay endpoints where this one serves a signaling function. To generalize the intended target to other relatable targets, this assay endpoint is annotated to the cell cycle intended target family, where the subfamily is arrest.
Cells were treated with dimethyl sulfoxide (DMSO) as a solvent control at a final concentration of 0.5% v/v or with compounds in DMSO with a resulting final DMSO concentration of 0.5% v/v. Compound treatment was done at concentrations of 0.39, 0.78, 1.56, 3.12, 6.24, 12.5, 25, 50, 100, and 200 uM in duplicate on each plate. Cells were treated with compounds for 1, 24, or 72 hr. Carbonyl […] m-chloro-phenylhydrazone (CCCP) and taxol were used as positive controls for mitochondrial function and cytoskeletal stability, respectively; DMSO served as the negative control for this experiment. Cells were fixed by the direct addition of 50 uL formaldehyde in Hank's Balanced Salt Solution (HBSS) to a final concentration of 3.7%. After incubation in the fixation medium for 30 min at room temperature (293-298 K), cells were rinsed twice with HBSS and treated with cell permeabilization buffer (16 uL of 0.5% Triton X-100) for 10 min at room temperature (293-298 K) before labeling. For mitochondrial membrane potential and mitochondrial measurements, pre-fixed cells were incubated with 50 uL of MitoTracker Red CMXRos (Invitrogen) at a concentration of 250 nM for 30 min before fixation. In the remaining cases, post-fixed cells were labeled by incubation with a multiplexed mixture of primary antibodies in HBSS for 60 min at room temperature (293-298 K) to detect immunoreactivity of c-Jun (1:500), phospho-histone H3 (1:100), phospho-histone H2A.x (1:200), p53 (1:400), alpha-tubulin (1:200) and Hoechst 33342 (2 ug/mL). Cells were labeled for multiplexed imaging on two separate plates: a) Hoechst 33342, MitoTracker Red, phospho-histone H3, and alpha-tubulin, and b) Hoechst 33342, phospho-histone H2A.x, and c-Jun. A final rinse with HBSS (50 uL) was performed before analysis. The primary and secondary antibodies for the proteins were phospho-histone H3 (rabbit anti-phospho-histone H3 and FITC-donkey anti-rabbit IgG), phospho-histone H2A.x (mouse anti-phospho-histone H2A.x and FITC-donkey anti-mouse IgG), c-Jun (rabbit anti-phospho-c-Jun and Cy3-donkey anti-rabbit IgG), p53 (sheep anti-p53 and Cy5-donkey anti-sheep IgG), alpha-tubulin (mouse anti-alpha-tubulin and Cy5-donkey anti-mouse IgG). These antibodies are available as the CellCiphr HepG2 assay kit (Millipore).Digital images of each well were captured using a Cellomics ArrayScan VTI (Thermo Scientific Cellomics) (0.8 NA objective, 0.63x optical coupler, and XF-93 filter set) at 20x magnification. The images were acquired using the autofocus feature of the ArrayScan instrument, which entails the following steps. First, the camera focuses on channel 1 (Hoechst 33342), where nuclei are identified. Second, a Z offset of 1 um is used for capturing mitochondria (MitoTracker Red). […]

Row | Structure (SMILES) | AC50 | outcome
1 | Cc1cc(Cc2ccc(N)c(C)c2)ccc1N | 35.1 µM (active) | –
2 | COC(=O)[C@H]1[C@H]2C[C@@H]3c4[nH]c5cc(OC)ccc5c4CCN3C[C@H]2C[C@@H](OC(=O)c2cc(OC)c(OC)c(OC)c2)[C@@H]1OC | 79 µM (active) | –
3 | Cc1ccc(-c2cc(C(F)(F)F)nn2-c2ccc(S(N)(=O)=O)cc2)cc1 | – | inactive
4 | C#CC(O)C(CC)CCCC (stereo not given) | – | inactive
5 | O=C(NS(=O)(=O)/C=C/c1cccs1)c1ccc(F)cc1Br | – | inactive
6 | CC(C)OC(=O)C(C)(C)Oc1ccc(C(=O)c2ccc(Cl)cc2)cc1 | – | inactive
7 | C/C=C/c1ccc(OC)cc1 | – | inactive
8 | CC(=O)O[C@]1(C(C)=O)CC[C@H]2[C@@H]3C=C(Cl)C4=CC(=O)[C@@H]5C[C@@H]5[C@]4(C)[C@H]3CC[C@@]21C | – | inactive
9 | NC(=Nc1ccccc1)Nc1ccccc1 | 8.86 µM (active) | –
10 | CCc1cc(C2=C(C(=O)O)N(c3ccccc3C(F)(F)F)S(=O)(=O)c3ccccc32)cc2c1OCO2 | – | inactive
11 | O=C(O)c1[nH]n(-c2ccc(S(=O)(=O)O)cc2)c(=O)c1N=Nc1ccc(S(=O)(=O)O)cc1 | – | inactive
12 | CN(C)C(=O)NC1(c2ccccc2)CCN(CC[C@@]2(c3ccc(F)c(F)c3)CN(C(=O)c3ccccc3)CCO2)CC1 | – | inactive
13 | CCN(CC)CCOc1ccc(C(=C(Cl)c2ccccc2)c2ccccc2)cc1 | – | inactive
14 | C=CCc1ccc(OC)c(OC)c1 | – | inactive
15 | CCCC[C@H]1CN(CC2CCOCC2)C(=O)OC12CCN(C1(C)CCN(C(=O)c3c(C)ncnc3C)CC1)CC2 | – | inactive
16 | NCCOCCOCCN | 0.998 µM (active) | –
17 | O=C1c2c(O)cccc2Cc2cccc(O)c21 | – | inactive
18 | N[C@@H](Cc1c[nH]c2ccccc12)C(=O)O | – | inactive
19 | CN(C)CCCN1c2ccccc2Sc2ccc(Cl)cc21 | – | inactive
20 | OCC(O)CO | – | inactive

Row | Structure (SMILES) | AC50 | outcome
21 | C=CCCCCCCCCCCCC | 69.9 µM (active) | –
22 | NC1CCCCC1 | – | inactive
23 | O=C1NC(=O)C(c2ccccc2)(c2ccccc2)N1 | – | inactive
24 | CC(=O)CC(c1ccccc1)c1c(O)c2ccccc2oc1=O (stereo not given) | – | inactive
25 | COC(=O)CCCC(=O)OC | – | inactive
26 | CC(C)(C)c1ccccc1 | – | inactive
27 | O=C(N[C@@H](c1ccccc1)[C@@H]1CCCCN1)c1cccc(C(F)(F)F)c1Cl | 18.7 µM (active) | –
28 | CC(=O)S[C@H](C(=O)N[C@H]1Cc2ccccc2[C@H]2CCC[C@@H](C(=O)O)N2C1=O)C(C)C | – | inactive
29 | CCCCCCCCCCCCCCOS(=O)(=O)O | 110 µM (active) | –
30 | CCCC(=O)O | – | inactive
31 | CC1(C)C(=O)NC(=O)N1CO | – | inactive
32 | Nc1nc(Cl)nc2c1ncn2[C@H]1C[C@H](O)[C@@H](CO)O1 | – | inactive
33 | CC(N)=O | – | inactive
34 | Oc1ccc(O)cc1 | – | inactive
35 | CS(=O)(=O)c1ccc([C@@H](C[C@H]2CCC(=O)C2)C(=O)Nc2cnccn2)cc1Cl | – | inactive
36 | Nc1nc(=S)c2[nH]cnc2[nH]1 | – | inactive
37 | CC(=O)[C@@]1(O)CC[C@H]2[C@@H]3CCC4=CC(=O)CC[C@]4(C)[C@H]3CC[C@@]21C | – | inactive
38 | CCCCOC(=O)CCCCC(=O)OCCCC | – | inactive
39 | CCCCCCCC(=O)OC | – | inactive
40 | CCCCCCC(C=O)=Cc1ccccc1 | – | inactive
